Hit rate of the full screen: of about 31,000 sequences, about 1,400 (4.5%) were called active.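 The calls were made as follows: active = median seed-adjusted z-score above 1 or below -1; inactive = the rest.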 The full list was thinned out, with actives kept by preference.
Test: Novel Modifiers of Survival Motor Neuron (SMN) Protein: Gene Identification via Genome-wide siRNA Screen;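 also: luminescence tracks full-length SMN protein made from the SMN2 reporter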
Conditions: HEK293T SMN2-luciferase reporter, siRNA knockdown, 72 h; actives lie on both sides
Outline: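 HEK293T cells stably expressing an SMN2 splicing/cDNA-luciferase reporter were reverse-transfected with a druggable-genome siRNA library and read by luminescence at 72 hours; hits defined by MAD score above 1.0 or below -1.0.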

**Q.** Which median seed-adjusted z-score does the source give for GAACUGACAAGCUUAGUAATT against SAP18 here?
**A.** 2.14 (active)

**Q.** Which median seed-adjusted z-score does the source give for AGGAGACUCUUUGCUACAATT against MRGPRX1 here?
**A.** -0.188 (inactive)

**Q.** For GACUGUUCGUUUCCCAGAUTT against CHRNA7, which median seed-adjusted z-score is on record?
**A.** -0.485 (inactive)

**Q.** For CAGUGACUAUGAGAGUGUATT against SCARB2, which median seed-adjusted z-score is on record?
**A.** -0.244 (inactive)

**Q.** With GGCUUAAAGACAUUGAACATT against KLHL1 as the sequence, how does the median seed-adjusted z-score read?
**A.** 0.067 (inactive)

**Q.** For GAACAACCUGGAGAAAUAUTT against ENDOG, which median seed-adjusted z-score is on record?
**A.** -0.336 (inactive)

**Q.** With GCUCAAUGCAGGUAUUCAATT against KLF8 as the sequence, how does the median seed-adjusted z-score read?
**A.** 0.0976 (inactive)

**Q.** Which median seed-adjusted z-score does the source give for CCAGCAAACUCAACCAACATT against KCNJ6 here?
**A.** -1.6 (active)

**Q.** For CCAAAGAACUUAAGGAUUUTT against NEURL2, which median seed-adjusted z-score is on record?
**A.** 1.39 (active)

**Q.** With UGCUGGUGUUUAAACCCAUTT against C5AR1 as the sequence, how does the median seed-adjusted z-score read?
**A.** 0.366 (inactive)

**Q.** For CCACCUAGCUUGUAACGAATT against EP400, which median seed-adjusted z-score is on record?
**A.** 1.83 (active)

**Q.** Which median seed-adjusted z-score does the source give for GUAUAGAUCUCUAUUUCUATT against COPZ1 here?
**A.** -1.02 (active)

**Q.** Which median seed-adjusted z-score does the source give for GGAAUAACAGUUGUAGGAATT against TMTC3 here?
**A.** 0.266 (inactive)

**Q.** For GGAAUACCAUGAGCUGUUATT against OSBP, which median seed-adjusted z-score is on record?
**A.** 0.256 (inactive)

**Q.** With CCUGGAUUACAUCUACUUATT against EPHB6 as the sequence, how does the median seed-adjusted z-score read?
**A.** -0.0275 (inactive)

**Q.** For CCGUGUUCAUUCCUUUUCATT against ZFP41, which median seed-adjusted z-score is on record?
**A.** 0 (inactive)

**Q.** Which median seed-adjusted z-score does the source give for CAACCUUAUUAUCAUUGAATT against SF3B3 here?
**A.** -2.53 (active)

**Q.** Which median seed-adjusted z-score does the source give for ACAUAACCGUUCUUCGAGATT against GTPBP2 here?
**A.** -0.166 (inactive)

**Q.** With CCUGGAAACUACAAGCCCATT against SIRT3 as the sequence, how does the median seed-adjusted z-score read?
**A.** -0.341 (inactive)

**Q.** For CAGCUUCGAUAUAAGGAAATT against MYST2, which median seed-adjusted z-score is on record?
**A.** -1.46 (active)

**Q.** For GCAGUACACUACCAACAGATT against ALAS1, which median seed-adjusted z-score is on record?
**A.** -1.15 (active)

**Q.** Which median seed-adjusted z-score does the source give for GGAGAAGAUACAAAGCGCATT against MED21 here?
**A.** -1.3 (active)

**Q.** With UGGAAUACAUGGAUCAGAATT against HEPACAM as the sequence, how does the median seed-adjusted z-score read?
**A.** -0.063 (inactive)

**Q.** For GAAGAGCAGUGUACCAUCATT against STARD8, which median seed-adjusted z-score is on record?
**A.** -0.135 (inactive)

**Q.** Which median seed-adjusted z-score does the source give for CCAUCAUCCCUAAGCGAAUTT against REXO1 here?
**A.** -0.748 (inactive)

**Q.** Which median seed-adjusted z-score does the source give for CCGUUGCUCUAUCUUCGUATT against SETBP1 here?
**A.** 0.0232 (inactive)

**Q.** Which median seed-adjusted z-score does the source give for GUUCAUGCAUGGGUGGAAATT against CD200R2 here?
**A.** -0.772 (inactive)

**Q.** Which median seed-adjusted z-score does the source give for AGACAAUGAUCAUAGACAATT against IDH3B here?
**A.** -0.642 (inactive)

**Q.** Which median seed-adjusted z-score does the source give for CGCUCACACUGGGUUCCAATT against SLC34A1 here?
**A.** 0.139 (inactive)

**Q.** For CACCUACUCUGACAACCAATT against HSPA1L, which median seed-adjusted z-score is on record?
**A.** -1.27 (active)

**Q.** With GAGCUAUGGUUACACGGUUTT against GABRQ as the sequence, how does the median seed-adjusted z-score read?
**A.** -0.54 (inactive)

**Q.** With GGUCAUGGAUGUGCACGAUTT against KRT14 as the sequence, how does the median seed-adjusted z-score read?
**A.** -0.127 (inactive)

**Q.** With CCCUAGGCCUUUUACGAAATT against RAG1 as the sequence, how does the median seed-adjusted z-score read?
**A.** -1.35 (active)

**Q.** For GCUUUACCUUGGACCUGAATT against MPL, which median seed-adjusted z-score is on record?
**A.** -0.0153 (inactive)

**Q.** Which median seed-adjusted z-score does the source give for GAAAACCGCAGAUAAAGUATT against NFRKB here?
**A.** 0.787 (inactive)

**Q.** For GGAACACGCAUGUCUGGAATT against NOS1, which median seed-adjusted z-score is on record?
**A.** 0.0195 (inactive)

**Q.** With CGACAACAUAUGUUCCGGATT against TNFRSF11B as the sequence, how does the median seed-adjusted z-score read?
**A.** 0.582 (inactive)

**Q.** With GAACUUGACCAUUAUAUCATT against PHKA2 as the sequence, how does the median seed-adjusted z-score read?
**A.** 0.304 (inactive)

**Q.** With GAGACAAACUAAUUGAGAATT against PPP1R8 as the sequence, how does the median seed-adjusted z-score read?
**A.** -0.029 (inactive)

**Q.** For UCAUGAGCCUGAUAAGUGATT against PPP2R5D, which median seed-adjusted z-score is on record?
**A.** 0.848 (inactive)

**Q.** With GCAGAAUUCUCCUACCAAATT against ENTPD3 as the sequence, how does the median seed-adjusted z-score read?
**A.** -0.28 (inactive)

**Q.** For GAGAAUAUCUGGAACCAGUTT against BDKRB1, which median seed-adjusted z-score is on record?
**A.** 0.448 (inactive)

**Q.** With GAAAUCUUCUUACGAAAAATT against XPO7 as the sequence, how does the median seed-adjusted z-score read?
**A.** 0.546 (inactive)

**Q.** Which median seed-adjusted z-score does the source give for CGUGAUCAAUAGGAAAAUUTT against CCL8 here?
**A.** 0.436 (inactive)

**Q.** With CGACAAUGUUAAGUUCAUATT against SULT6B1 as the sequence, how does the median seed-adjusted z-score read?
**A.** 0 (inactive)

**Q.** With GGAGUUGAAGGCCUACAAATT against APOE as the sequence, how does the median seed-adjusted z-score read?
**A.** 0.0321 (inactive)

**Q.** For GGAAGAACAUGACAACCAATT against IFIT1, which median seed-adjusted z-score is on record?
**A.** -0.489 (inactive)

**Q.** For CACUGUUUAUGUAUAUGGATT against RHOT1, which median seed-adjusted z-score is on record?
**A.** -0.189 (inactive)

**Q.** With GCACCUUCCUGCUAAGAUUTT against STAT3 as the sequence, how does the median seed-adjusted z-score read?
**A.** 0 (inactive)

**Q.** For GCAGCAUAUUAUAGACAAATT against ZBTB37, which median seed-adjusted z-score is on record?
**A.** -0.219 (inactive)

**Q.** For AGACAAUUUGUAACUAGAATT against NEUROD2, which median seed-adjusted z-score is on record?
**A.** -0.103 (inactive)

**Q.** Which median seed-adjusted z-score does the source give for CCCUAUCCAUGUUCCAUGUTT against HDAC10 here?
**A.** -0.165 (inactive)

**Q.** Which median seed-adjusted z-score does the source give for CGGCCCUCCUCUGAAAAGATT against POU4F2 here?
**A.** 1.46 (active)

**Q.** For CCAGUCACUGCAUAACAUUTT against PSMD9, which median seed-adjusted z-score is on record?
**A.** 0.266 (inactive)

Source: PubChem BioAssay AID1347426 (Functional Genomics Laboratory (NCATS/FGL), 2020)
